Data: article PMC4336329 (PLoS ONE, 2015)
Screen size: about 310,000 compounds; about 14,000 (4.5%) showed an effect of 50% or more. Effects have a minus sign here. This is one part of a sample in which strong results are shown more often than they occur.

What follows are compounds tested against human ether-à-go-go-related gene (hERG) potassium channel (human, UniProt Q12809) (assay: primary screen, population patch clamp on CHO cells stably expressing hERG; higher = less effect of the substance).
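Also: peak tail current of the secondary pulse compared with the same well before compound.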

human ether-à-go-go-related gene (hERG) potassium channel, sequence (Q12809 whole entry, looked up): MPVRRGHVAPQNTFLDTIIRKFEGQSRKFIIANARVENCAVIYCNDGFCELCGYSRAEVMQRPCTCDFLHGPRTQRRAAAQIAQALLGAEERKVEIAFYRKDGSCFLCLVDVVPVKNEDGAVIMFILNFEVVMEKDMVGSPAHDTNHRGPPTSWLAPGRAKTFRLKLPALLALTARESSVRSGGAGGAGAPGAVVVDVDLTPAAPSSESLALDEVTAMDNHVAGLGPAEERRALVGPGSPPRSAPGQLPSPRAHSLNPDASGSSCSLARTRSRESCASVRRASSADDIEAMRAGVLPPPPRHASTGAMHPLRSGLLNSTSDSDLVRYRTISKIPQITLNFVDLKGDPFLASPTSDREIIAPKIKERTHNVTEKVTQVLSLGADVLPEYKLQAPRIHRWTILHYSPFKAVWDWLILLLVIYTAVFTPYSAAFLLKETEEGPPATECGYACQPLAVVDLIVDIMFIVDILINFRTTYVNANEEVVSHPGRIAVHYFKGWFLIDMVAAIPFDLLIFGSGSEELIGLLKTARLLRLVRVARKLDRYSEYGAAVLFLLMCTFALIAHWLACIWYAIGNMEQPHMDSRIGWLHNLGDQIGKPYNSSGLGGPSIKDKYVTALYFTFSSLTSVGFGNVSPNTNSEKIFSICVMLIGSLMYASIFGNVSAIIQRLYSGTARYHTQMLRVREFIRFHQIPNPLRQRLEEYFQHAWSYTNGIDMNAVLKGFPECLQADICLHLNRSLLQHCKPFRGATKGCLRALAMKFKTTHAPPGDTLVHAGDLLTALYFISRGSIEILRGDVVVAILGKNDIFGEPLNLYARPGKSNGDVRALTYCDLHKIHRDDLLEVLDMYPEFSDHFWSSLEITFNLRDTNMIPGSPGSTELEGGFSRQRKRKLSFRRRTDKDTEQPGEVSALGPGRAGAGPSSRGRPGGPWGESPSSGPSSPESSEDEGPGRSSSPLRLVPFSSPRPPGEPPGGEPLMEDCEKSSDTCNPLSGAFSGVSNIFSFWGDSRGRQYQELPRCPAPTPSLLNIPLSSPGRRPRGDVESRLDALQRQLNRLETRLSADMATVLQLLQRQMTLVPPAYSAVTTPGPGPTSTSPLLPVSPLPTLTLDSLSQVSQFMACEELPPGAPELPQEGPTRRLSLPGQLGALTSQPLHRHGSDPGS

Row | Structure (SMILES) | hERG current change (%, negative = inhibition) at 10uM
1 | Br.CC(C)CC1CC(C)(c2csc(NNC(=O)c3ccccc3)n2)OC1=O (stereo not shown) | -74.5%
2 | CCOc1ccccc1NC(=O)c1ccc(Cl)c(NC(=O)CC(c2ccccc2)c2ccccc2)c1 | 2.16%
3 | Cc1cc(C)nc(NC2=NCC(=O)N2c2ccccc2Br)n1 | 8.96%
4 | NC(=O)NC(=O)C(c1ccccc1)N1CCN(S(=O)(=O)Cc2ccccc2)CC1 (stereo not shown) | -18.9%
5 | CC(NS(C)(=O)=O)C(c1cccs1)N1CCN(c2ccc(F)cc2)CC1 (stereo not shown) | -11.4%
6 | CC(=O)N1CCN(CC(=O)Nc2ccc([N+](=O)[O-])cc2Br)CC1 | -75.3%
7 | CCC(=O)/C=C1/Sc2ccc(OC)cc2N1CC | -4.45%
8 | CCN(C(=O)C1CCCN1S(=O)(=O)c1ccc2c(c1)n(C)c(=O)c(=O)n2C)c1ccccc1 (stereo not shown) | -3.32%
9 | COc1cc(OC)c2ccc(=O)oc2c1C(CC(=O)N1CCOCC1)c1ccc2c(c1)OCO2 (stereo not shown) | -0.731%
10 | CCc1cccc(NC(=O)COC(=O)C2CCN(c3ccc(C(F)(F)F)cn3)CC2)c1 | -4.68%
11 | CCn1c(CNC(=O)c2ccc(OC)c(OC)c2)nnc1SCC(=O)Nc1ccccc1 | -21.5%
12 | CC(=O)Nc1ccc(S(=O)(=O)N(Cc2cccnc2)Cc2cc3ccccc3[nH]c2=O)cc1 | 11.4%
13 | Cn1c(CCN2CCN(c3ccccn3)CC2)nc2cc(NS(=O)(=O)c3ccc(Cl)cc3)ccc21 | -84.3%
14 | COc1cc(C(=O)N2CCC(C(=O)Nc3cccc(C(C)=O)c3)CC2)cc(OC)c1OC | -2.12%
15 | CC(C)C(=O)Nc1nnc(SCC(=O)NC2CC2)s1 | 12.8%
16 | CCn1c(SCc2ccc(F)cc2)nnc1-c1nn(-c2ccccc2)ccc1=O | -35.1%
17 | C/C(=N\NC(=O)c1cccc(S(=O)(=O)N2CCOCC2)c1)c1ccc(C)cc1 | -3.88%
18 | NNC(=O)CNC(c1ccccc1)c1cc(Br)ccc1NC(=O)CCN1CCOCC1 (stereo not shown) | 3.67%
19 | COc1cccc(CNC(=O)CCC2CCCN(Cc3cc4ccccc4o3)C2)c1 (stereo not shown) | -75.6%
20 | COc1ccc(CCC(=O)NCC(c2ccco2)N2CCc3ccccc32)cc1 (stereo not shown) | -44.2%

Row | Structure (SMILES) | hERG current change (%, negative = inhibition) at 10uM
21 | COc1ccc(C(CNC(=O)c2cccc(NC(=O)c3cccs3)c2)N2CCCC2)cc1 (stereo not shown) | -58.8%
22 | Cc1ccccc1C1c2[nH]c3ccccc3c2CCN1CCCn1cccn1 (stereo not shown) | -20.3%
23 | CC(=O)NC(Cc1cc(C)ccc1C)C(=O)N1CCN(C(=O)c2ccc([N+](=O)[O-])cc2)CC1 (stereo not shown) | -30.2%
24 | O=C(Cc1ccc(Cl)cc1)NCCc1c[nH]c2ccccc12 | -19.8%
25 | N/C(=N\N=C\c1ccco1)SC1CC(=O)N(c2ccccc2)C1=O (stereo not shown) | 17.1%
26 | O=C(O)CN1C(=O)/C(=C/c2ccccc2Br)Oc2ccccc21 | 4.16%
27 | Cc1nn(C)c(Cl)c1CN1CCCC(CO)(Cc2cccc(Cl)c2)C1 (stereo not shown) | -59.8%
28 | Cc1ccc(CCNC(=O)C23CN(Cc4ccccc4)CC2C(c2cccc([N+](=O)[O-])c2)=NO3)cc1 (stereo not shown) | -14.8%
29 | Cc1nn(CCc2nn[nH]n2)c2nc(-c3ccccc3)cc(C(F)(F)F)c12 | 19.3%
30 | CC(C)C(NC(=O)c1ccccc1NC(=O)c1ccco1)C(=O)O (stereo not shown) | -14.1%
31 | COc1ccc(CCNC(=O)C2CC3Cn4c(nc5cc6ccccc6cc54)C3N2C)cc1 (stereo not shown) | -43.7%
32 | N#Cc1ccsc1NC(=O)CN1CCCCCC1 | -3.42%
33 | COc1ccccc1-c1oc2ccccc2c1C#CCCCCO | 22.6%
34 | CC(=O)Nc1ccc(NC(=O)Cn2c(CC(=O)N3CCCC3)nc3ccccc32)cc1 | 9%
35 | Cc1ccccc1-c1nnc(CS(=O)(=O)c2ccccc2)o1 | -19.2%
36 | O=C(NC1CCCCC1)c1ccc(S(=O)(=O)NCc2cccnc2)cc1 | 5.88%
37 | Cc1c(C(=O)N2CCN(c3ccccn3)CC2)sc2ncnc(N3CCN(c4ccccc4)CC3)c12 | -32.8%
38 | COc1ccc(NS(=O)(=O)c2ccc(C)c(C(=O)N(C)CC(=O)Nc3cccc(OC)c3)c2)cc1 | -9.42%
39 | CCOC(=O)c1ccc(NC(=O)CNC(=O)c2ccco2)cc1 | 13.8%
40 | O=C(c1cccc(N2C(=O)c3ccccc3C2=O)c1)N1CCCCCC1 | 2.21%

Row | Structure (SMILES) | hERG current change (%, negative = inhibition) at 10uM
41 | CCO.Cn1c2c(c(=O)n(C)c1=O)C1(C(=O)Nc3ccccc31)C(C#N)=C(N)O2 (stereo not shown) | 8.3%
42 | O=C(CSc1nnc(-c2cccs2)n1CC1CCCO1)N1CCCC1 (stereo not shown) | -14.4%
43 | CC(OC(=O)c1cc2sccc2n1C)C(=O)NCC1CCCO1 (stereo not shown) | 0.798%
44 | CCNC(=S)Nc1ccc(Cc2ccncc2)cc1 | -4.01%
45 | CC1CC(C)CN(CCCNC(=O)Cn2cccc2C(=O)c2ccccc2)C1 (stereo not shown) | -63.1%
46 | COc1ccc(CCC(=O)NNC(=O)Nc2ccccc2Cl)cc1 | 4.25%
47 | CCCn1c2ccccc2c2cnn(CC(=O)N(CC)CC)c(=O)c21 | -2.37%
48 | Cc1ccc(-c2cc(C(=O)NC3CCN(Cc4ccccc4)CC3)c3ccccc3n2)cc1 | 7.42%
49 | COc1cccc(CN2CCN(Cc3ccc4c(c3)OCCO4)CC2CCO)c1 (stereo not shown) | -7.1%
50 | CC(Oc1cccc(Cl)c1)C(=O)Nc1nc(-c2ccccn2)cs1 (stereo not shown) | 4.19%
51 | CCn1nc(C(=O)N2CCN(Cc3nc4ccccc4s3)CC2)c2ccccc2c1=O | -68.9%
52 | C/C=C/c1ccc(OCC(O)CN2CCCCCCC2)c(OC)c1 (stereo not shown) | -35.4%
53 | Cc1ccc(-c2nnc(SCC(N)=O)n2C)cc1 | -0.685%
54 | CC(OC(=O)c1ccncc1)C(=O)Nc1cccc(Cl)c1 (stereo not shown) | -23.2%
55 | COCCn1c(Cc2ccccc2)nnc1SCC(=O)N1CCCCC1C (stereo not shown) | 7.49%
56 | O=C(N/C(=C\c1ccc([N+](=O)[O-])cc1)C(=O)N1CCOCC1)c1cccc(Br)c1 | -74.2%
57 | Cc1ccc(NCc2nnc(SCCN3CCCCC3)n2CC2CCCO2)cc1Cl (stereo not shown) | -92.4%
58 | Cc1ccn2c(=O)nc(SCC(=O)N3CCC(Cc4ccccc4)CC3)nc2c1 | -55.6%
